Screening data: PubChem BioAssay, several laboratories
CCHF vOTU inh: CCHFV vOTU protease inhibition. Pep-AMC fluorescence. hit rate 0.55% among 370,000. AID 651958. inhibition, % at 11.5 µM; further: 0% = vehicle wells with enzyme and 100% = no enzyme wells
RecA splice inh: Mtb RecA intein splicing inhibition; cell-free RecA intein splicing, fluorescence; inhibition, % (concentration not given with the values); hit rate 0.75% among 290,000; AID 2221; in the data active means inhibition above about 30%;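 further: 0% = vehicle wells and 100% = reference inhibitor control wells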
Target sequence (P9WHJ3 whole entry, looked up, canonical isoform): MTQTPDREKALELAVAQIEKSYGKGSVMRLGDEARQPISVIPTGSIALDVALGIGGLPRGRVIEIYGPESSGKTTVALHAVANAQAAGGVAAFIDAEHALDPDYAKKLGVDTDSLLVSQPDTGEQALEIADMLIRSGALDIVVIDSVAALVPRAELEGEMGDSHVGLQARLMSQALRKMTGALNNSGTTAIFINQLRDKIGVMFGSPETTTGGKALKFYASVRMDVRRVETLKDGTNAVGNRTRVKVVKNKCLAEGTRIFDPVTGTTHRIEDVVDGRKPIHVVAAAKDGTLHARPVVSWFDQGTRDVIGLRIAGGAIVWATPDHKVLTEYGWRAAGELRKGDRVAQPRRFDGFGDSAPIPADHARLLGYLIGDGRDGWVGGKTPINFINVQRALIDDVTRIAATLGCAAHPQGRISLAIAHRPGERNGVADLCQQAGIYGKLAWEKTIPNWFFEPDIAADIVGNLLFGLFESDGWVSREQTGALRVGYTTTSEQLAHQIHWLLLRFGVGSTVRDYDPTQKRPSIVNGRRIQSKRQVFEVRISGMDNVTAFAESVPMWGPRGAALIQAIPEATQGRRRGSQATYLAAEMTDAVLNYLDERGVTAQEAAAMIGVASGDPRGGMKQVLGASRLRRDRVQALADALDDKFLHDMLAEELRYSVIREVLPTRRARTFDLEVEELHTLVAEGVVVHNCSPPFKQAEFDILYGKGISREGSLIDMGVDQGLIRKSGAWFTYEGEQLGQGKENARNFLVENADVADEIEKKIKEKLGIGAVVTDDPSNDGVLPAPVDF
Mtb FBA inh: inhibits M. tuberculosis FBA enzyme; P9WQA3; purified M. tuberculosis FBA, fluorescence read-out; inhibition, % at 1 µM; hit rate 2.3% among 360,000; AID 588726; in the data active means inhibition above about 27%;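 further: 0% = vehicle and 100% = reference inhibitor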
GDH-TPI counter-1: inhibits GDH-TPI coupling enzymes, artifact for Mtb FBA screen; GDH-TPI coupled enzyme counterscreen, NADH absorbance; inhibition, % at 4.8 µM; hit rate 1.2% among 360,000; AID 588335;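 further: 0% = DMSO wells and 100% = wells lacking the enzyme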
Mtb betalactam: beta-lactam sensitization of Mtb H37Rv; inhibition, % at 25 µM; hit rate 0.27% among 330,000; M. tuberculosis H37Rv growth with meropenem, percent inhibition; call rule not given here;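 further: growth measured after seven days incubation then overnight dye step; 0% = bacteria only wells and 100% = bacteria with antibiotic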
Mtb FBA confirm: confirmation of M. tuberculosis fructose-bisphosphate aldolase inhibitors; shares compounds with Mtb FBA inh; purified M. tuberculosis FBA, fluorescence read-out; inhibition, % at 1 µM; hit rate 78% among 5,600; in the data active means inhibition above about 27%;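 further: 0% = vehicle wells and 100% = reference inhibitor wells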
GDH-TPI counter-2: GDH-TPI inhibition counter-screen for FBA inhibitors. shares compounds with Mtb FBA inh. GDH-TPI coupled enzyme counterscreen, fluorescence. inhibition, % at 1 µM. hit rate 81% among 5,600. AID 652141; in the data active means inhibition above about 10%
* marks the source's active call; other numbers are inactive results. A selection: hits, their analogues and other compounds. The true share with any hit is near 4.2%. Unless noted, no stated cut-off is given here; in the data, active means inhibition above about 30%; inactive means the rest.

How did c1ccc(-n2c(SCc3cccc4ccccc34)nnc2-c2ccncc2)cc1 do in these assays?
CCHF vOTU inh: 1

What do the screens show for `O=C1OCc2nc3cc4c(cc3c(-c3ccc(F)cc3)c21)OCO4`?
CCHF vOTU inh: -20; RecA splice inh: -3; Mtb FBA inh: 73*; GDH-TPI counter-1: 13; Mtb betalactam: 8; Mtb FBA confirm: 101*; GDH-TPI counter-2: 86*

Results for O=C(CSc1nnc(COc2ccccc2)n1-c1ccccc1)Nc1ccc2c(c1)OCCO2 ?
CCHF vOTU inh: 4

What do the screens show for `Cc1ccc(C(=O)OCC(=O)NCCc2ccc(S(N)(=O)=O)cc2)o1`?
CCHF vOTU inh: -14; Mtb FBA inh: -1; GDH-TPI counter-1: 1; Mtb betalactam: -5

How did CCCCCn1c(N)c(C(=O)NCCN2CCOCC2)c2nc3ccccc3nc21 do in these assays?
CCHF vOTU inh: -60; RecA splice inh: -122; Mtb FBA inh: 65*; GDH-TPI counter-1: 8; Mtb betalactam: 78; Mtb FBA confirm: active; GDH-TPI counter-2: active

How did CSc1ccc(C=NNC(=O)c2cc(-c3ccc(Cl)cc3)n[nH]2)cc1 do in these assays?
CCHF vOTU inh: -7

Results for Cc1n[nH]c(=O)n(N=Cc2cccs2)c1=O ?
CCHF vOTU inh: -12; Mtb FBA inh: -5; GDH-TPI counter-1: -5

How did COc1ccc2c(c1)c1ncn(Cc3ccc(F)cc3)c(=O)c1n2C do in these assays?
CCHF vOTU inh: -23; RecA splice inh: -1; Mtb FBA inh: 51*; GDH-TPI counter-1: 1; Mtb betalactam: -10; Mtb FBA confirm: 3; GDH-TPI counter-2: -2

How did Cc1ccc(CNC(=O)C2C3C=CC4(CN(Cc5cccnc5)C(=O)C24)O3)cc1 (stereo unspecified) do in these assays?
CCHF vOTU inh: 5; RecA splice inh: 0; Mtb FBA inh: 68*; GDH-TPI counter-1: 2; Mtb betalactam: -8; Mtb FBA confirm: 9; GDH-TPI counter-2: -2

Results for O=C(COC(=O)[C@@H]1CCCN1C(=O)c1cccs1)NCCc1ccccc1 ?
CCHF vOTU inh: -3; RecA splice inh: 1; Mtb FBA inh: 27*; GDH-TPI counter-1: 0; Mtb betalactam: 4; Mtb FBA confirm: -1; GDH-TPI counter-2: -1

Results for N#Cc1nc(-c2ccccc2)oc1NCCCn1ccnc1 ?
CCHF vOTU inh: -43; RecA splice inh: 0; Mtb FBA inh: 100*; GDH-TPI counter-1: 11; Mtb betalactam: 1; Mtb FBA confirm: 139*; GDH-TPI counter-2: 89*

How did Cc1ccc2nc(-c3ccc(O)cc3)c(Nc3ccc4c(c3)OCCO4)n2c1 do in these assays?
CCHF vOTU inh: -3; RecA splice inh: 0; Mtb FBA inh: 36*; GDH-TPI counter-1: 2; Mtb betalactam: 2; Mtb FBA confirm: active; GDH-TPI counter-2: 162*

What do the screens show for `CCCNC(=O)c1cc2c3ccccc3n(C)c2s1`?
CCHF vOTU inh: 1; RecA splice inh: 0; Mtb FBA inh: 4; GDH-TPI counter-1: 22; Mtb betalactam: -21

What do the screens show for `COc1ccc(S[C@]2(C(=O)N(C)C)CC(=O)N(C(=O)C3CC3)[C@@H]2c2ccc(OC)cc2)cc1`?
CCHF vOTU inh: -2

How did CN1Cc2nnn(Cc3ccccc3)c2-c2cc(F)ccc2S1(=O)=O do in these assays?
CCHF vOTU inh: -6

How did COC(=O)Cc1c(C)c2ccc(OCC(=O)N3CCC(C)CC3)c(C)c2oc1=O do in these assays?
CCHF vOTU inh: -36; RecA splice inh: 0; Mtb FBA inh: 84*; GDH-TPI counter-1: 19; Mtb betalactam: -18; Mtb FBA confirm: 54*; GDH-TPI counter-2: 50*

How did Cc1nc2ccc(S(=O)(=O)NCC(=O)N(C)Cc3ccc(F)cc3)cc2s1 do in these assays?
CCHF vOTU inh: -3

What do the screens show for `Cn1c(=O)c2cc(NC(=O)NCc3ccc(F)cc3)ccc2n1Cc1cccc(C(F)(F)F)c1`?
CCHF vOTU inh: -61; Mtb FBA inh: 98*; GDH-TPI counter-1: 6; Mtb FBA confirm: 152*; GDH-TPI counter-2: 139*

How did COc1ccc(-c2cc3ccc(OC)cc3cn2)cc1 do in these assays?
CCHF vOTU inh: 4; Mtb FBA inh: 46*; GDH-TPI counter-1: 1; Mtb betalactam: 8; Mtb FBA confirm: 0; GDH-TPI counter-2: -3

What do the screens show for `O=S1(=O)c2ccc(N3CCCC3)cc2Oc2ccccc2CN1Cc1cn(Cc2ccc(Cl)cc2)nn1`?
CCHF vOTU inh: -1

Results for C=CC(=O)NC1CCCCN(CCC)C1=O (stereo unspecified) ?
CCHF vOTU inh: -3

How did CC1=CC(c2ccccc2)n2ncnc2N1 (stereo unspecified) do in these assays?
CCHF vOTU inh: -101; RecA splice inh: 4; Mtb FBA inh: 5; GDH-TPI counter-1: 8; Mtb betalactam: -3

How did C/C(=N\NC(=O)c1cc(-c2ccc(C)s2)nc2ccccc12)c1cccnc1 do in these assays?
CCHF vOTU inh: -82; RecA splice inh: -14; Mtb FBA inh: 62*; GDH-TPI counter-1: 11; Mtb betalactam: 4; Mtb FBA confirm: 136*; GDH-TPI counter-2: 111*

How did Cc1ccc(NC(=O)C(C)SCc2nc3sc4c(c3c(=O)[nH]2)CCCC4)nc1 (stereo unspecified) do in these assays?
CCHF vOTU inh: 5; RecA splice inh: -4; Mtb FBA inh: 10; GDH-TPI counter-1: 6; Mtb betalactam: -12

How did N#Cc1nc(-c2ccc(F)cc2)oc1NCc1ccccc1 do in these assays?
CCHF vOTU inh: -4; RecA splice inh: 0; Mtb FBA inh: 81*; GDH-TPI counter-1: 1; Mtb betalactam: -5; Mtb FBA confirm: 165*; GDH-TPI counter-2: 120*

Results for COc1ccc(-c2sc3ccccc3c2C#CCO)cc1 ?
CCHF vOTU inh: 6; RecA splice inh: -5; Mtb FBA inh: 17; GDH-TPI counter-1: 8; Mtb betalactam: 93

What do the screens show for `COc1ccc(-c2nc3n(c(=O)c2C#N)CCS3)cc1OC`?
CCHF vOTU inh: -8; RecA splice inh: -1; Mtb FBA inh: 8; GDH-TPI counter-1: 16; Mtb betalactam: -4

What do the screens show for `Cc1[nH]n(S(=O)(=O)Cc2ccccc2)c(=O)c1N=Nc1ccccc1Cl`?
CCHF vOTU inh: 15; RecA splice inh: 12; Mtb FBA inh: 40*; GDH-TPI counter-1: -5; Mtb betalactam: 99; Mtb FBA confirm: -4; GDH-TPI counter-2: -6

What do the screens show for `CC(COc1cc(F)cc(C#N)c1)CN1CCC(C(O)(c2ccccc2)c2ccccc2)CC1` (stereo unspecified)?
CCHF vOTU inh: 1

What do the screens show for `Cc1cc(C)c2c(N)c3ccccc3nc2n1`?
CCHF vOTU inh: -214; RecA splice inh: inactive; Mtb FBA inh: 70*; GDH-TPI counter-1: -2; Mtb betalactam: 5; Mtb FBA confirm: 181*; GDH-TPI counter-2: 143*
